# In PubChem BioAssay (NCI):
# The panel holds about 83,000 compounds, 20% with a hit somewhere; the sample as a whole holds those more often.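 Note: values are percent growth. 100 is the growth of untreated cells, values between 100 and 0 indicate rising inhibition; between -100 and 0 indicates cell death.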 A number with no mark means an inactive call. The source made the active and inactive calls. Rule for the calls: active = growth percent below 10; inactive = the rest.
# What was measured:
# Experiment in all cases: NCI-60 one-dose screen, 48 h (100 = growth as untreated, 0 = no growth, -100 = all killed)
# Conditions in all cases: 10 µM unless noted
# NCI-H23 lung = tested on: NCI-H23 lung
# NCI-H226 lung = tested on: NCI-H226 lung
# NCI-H322M lung = tested on: NCI-H322M lung
# HOP-62 NSCLC = tested on: HOP-62 NSCLC
# NCI-H460 lung = tested on: NCI-H460 lung
# HOP-92 NSCLC = tested on: HOP-92 NSCLC
# NCI-H522 lung = tested on: NCI-H522 lung
# A549/ATCC NSCLC = tested on: A549/ATCC NSCLC
# 786-0 renal = tested on: 786-0 renal
# COLO 205 colon = tested on: COLO 205 colon
SMILES,growth (NCI-H23 lung),growth (NCI-H226 lung),growth (NCI-H322M lung),growth (HOP-62 NSCLC),growth (NCI-H460 lung),growth (HOP-92 NSCLC),growth (NCI-H522 lung),growth (A549/ATCC NSCLC),growth (786-0 renal),growth (COLO 205 colon)
OB(O)c1cccc(-c2nc3ccc4[nH]ncc4c3c3c2CCCC3)c1F,59%,37.9%,48.1%,29.3%,22.2%,27.1%,26.9%,47.9%,34.8%,38.7%
CC(C)(C)n1cc(-c2ccnc(NCCCNS(=O)(=O)c3ccc(Br)cc3)c2)c(-c2cccc(O)c2)n1,47.1%,40.4%,30.9%,46.8%,-21.2% (active),48.4%,13.5%,24.1%,-2.1% (active),-62.6% (active)
COc1ccc(-n2c(=S)sc3c(Cl)nc(C)nc32)c(OC)c1,31.8%,100%,61.9%,90%,3.2% (active),54.2%,20.8%,91.3%,75.3%,61.1%
O=[N+]([O-])c1cc(Cl)c2[nH]c3c(Cl)cc([N+](=O)[O-])cc3c2c1,9.08% (active),-0.747% (active),-0.868% (active),15.3%,-15.8% (active),-14.3% (active),-44% (active),-42% (active),8.87% (active),-73.6% (active)
COc1cc2c(=O)n(C3CCCCCC3)c3c4cc[nH]c4ncc3c2cc1OC,77.1%,43.9%,89.2%,59%,72.4%,59.1%,65.4%,79.7%,90.2%,79.9%
CC(=O)OC[C@]12CC[C@H]3[C@@H](C[C@H]4O[C@]45CC=CC(=O)[C@]35C)[C@]1(O)CC[C@@]2(O)[C@@](C)(O)C1CC(C)=C(C)C(=O)O1 (stereo not given in full),-32.9% (active),-28.5% (active),-54.2% (active),-34% (active),-51.3% (active),-34.6% (active),-54.1% (active),6.23% (active),-19.6% (active),-35.7% (active)
C=C1CCC2C(C)(CO)C(O)CCC2(C)C1CC(NCc1ccccc1)C1=CCOC1=O (stereo not given),98.9%,100%,103%,107%,102%,99.8%,89.9%,99.9%,96.3%,103%
O=C(C1=Cc2cc3ccccc3n2Cc2cnnn21)c1ccccc1,73.6%,78.1%,80.6%,39.2%,30.9%,55.1%,9.68% (active),58.5%,69.1%,58.8%
O=Nc1c(-c2cccc([N+](=O)[O-])c2)nc2ncccn12,83.4%,102%,120%,100%,101%,87.4%,67.1%,97.7%,93.9%,65.1%
NC(=N\N=C/c1ccc(O)cc1)/C(N)=N\N=C/c1ccc(O)cc1,90.9%,101%,77.5%,79.3%,35.9%,79%,31.4%,52.5%,52.6%,124%
CC(C)(C)OC(=O)NC(CSCc1ccccc1)C(=O)ON1C(=O)CCC1=O (stereo not given),94.3%,110%,131%,105%,111%,92.4%,91.5%,106%,114%,112%
COc1ccc(Nc2ncccc2C(=O)NCc2cn(Cc3cccc(Oc4ccccc4)c3)nn2)c(OC)c1,37.5%,73.5%,56.1%,41.7%,7.15% (active),62%,11.6%,39%,34%,4.54% (active)
COc1ccc(-c2nc(-c3nc4cc(C)c(C)cc4[nH]3)cc3c2[nH]c2ccccc23)cc1,60.1%,95.8%,84%,58.4%,42.2%,52.3%,72.5%,43.2%,6.87% (active),41.9%
CC(C)NCCCNC1=C(Cl)C(=O)c2ccccc2C1=O,16.3%,93.1%,105%,98.3%,87.2%,110%,91.9%,81.7%,113%,95.4%
NC(=S)N/N=C1\CCCC(C(F)(F)F)C1 (stereo not given),101%,117%,101%,107%,109%,96%,94%,100%,98.9%,114%
COc1cc(C2NN=C3c4ccccc4CCC32)cc(OC)c1OC (stereo not given),73.4%,62.6%,88%,82.3%,91.3%,62.4%,81.2%,42%,93.9%,89.3%
CCOC(=O)C1=C(C)NC(C)=C(C(=O)OCC)C1(C)C,113%,98.8%,107%,102%,111%,98.3%,98.1%,93.2%,88.2%,113%
O=C1NC(=C(Cl)Cl)/C(=N/S(=O)(=O)N2CCC(C3(C(F)(F)F)N=N3)CC2)N1,45.3%,106%,95.8%,104%,100%,87%,-58% (active),106%,103%,26%
CC12CCCC(CC(=O)c3[nH]c4ccccc4c31)C2 (stereo not given),33.5%,60.8%,35.7%,28.2%,7.52% (active),47%,2.33% (active),27.7%,41.4%,7.12% (active)
CCN(CC)CCOc1ccc(Cl)c(C)c1,91.6%,104%,103%,104%,106%,85.7%,92.4%,96.5%,99.6%,103%
O=C(NS(=O)(=O)c1ccccc1)n1cc(-c2ccncc2)c(-c2ccc(Cl)c(O)c2)n1,104%,103%,103%,119%,107%,99.6%,85.4%,98.3%,100%,111%
COc1ccc(NC(=O)c2c(Nc3ccc(OC)cc3OC)n[nH]c2N)c(OC)c1,91.7%,89.9%,87.7%,94.3%,107%,74.1%,79.3%,96.8%,107%,100%
Nc1nc(-c2ccccc2)c(CCCOc2ccc(NC(=O)CBr)cc2)c(=O)[nH]1,94.4%,100%,135%,134%,108%,99.6%,71.8%,93.3%,115%,118%
CCC(=O)OC1=CN2C(=NC(c3ccc(N)cc3)=CC2c2cc(OC)c(OC)c(OC)c2)S1 (stereo not given),84.8%,75%,63%,48.1%,16.7%,48.4%,40.6%,39.2%,72.1%,47%
COc1ccc(-c2c(-c3cc(OC)c4c(c3)OCO4)noc2N)cc1,40.6%,22.8%,51.1%,10.3%,4.43% (active),35.4%,4.5% (active),13.3%,14.5%,-88.9% (active)
CN1CCN(Cc2ccc(NC(=O)c3cncc(C#Cc4cnc(N)c5ccncc45)c3)cc2C(F)(F)F)CC1,15.4%,-12.8% (active),20.4%,9.44% (active),8.86% (active),-22.5% (active),24.4%,26.4%,35.3%,-16.1% (active)
N=C(N)c1ccc(-c2ccc(-c3ccc4ccccc4c3)s2)cc1,88.7%,96.7%,97%,97.6%,99.7%,79.3%,104%,71.5%,95%,97.9%
CCOC(=O)c1ccc2c(c1)nc(-c1ccc(OCc3ccccc3)c(OC)c1)n2-c1cc(C(C)(C)C)[nH]n1,88.1%,91.6%,92.8%,91.4%,74.9%,93.5%,67.8%,59.3%,98.7%,67.4%
